Measured values as given in PubChem BioAssay.
Active and inactive are the calls of the source.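 How the source made its calls, unless noted: active means fluorescence slope higher than the sample average by over 3 SD (cut at about -0.22 in these data, passing the limit was not always enough); inactive means the rest.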

Tests used:
[1] = inhibitors of TNFa-induced NFkB p65 translocation, primary screen, imaging, HUVEC, MLSMR starter and 10KST1 sets (AID 438;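 active means inhibition above 20% together with a positive visual image hit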;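 further: compound added about 3h40 before a 20 min TNFalpha stimulation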;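 on inhibition: signal is the nuclear over cytoplasmic p65 intensity ratio per well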); conditions: HUVEC TNFa-induced p65 nuclear translocation; cell count: measured here: nuclei count (cytotoxicity indicator), at 2.08 µM; inhibition: at 2 µM, stronger effect = higher value, 0% TNFa-plus-vehicle, 100% no-TNFa wells
[2] = inhibitors of mutant huntingtin aggregation, primary screen, imaging, exon1htt(103Q)mCFP cells, high-content imaging (AID 483;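 active means visual image review flags a hit and inhibition of aggregation exceeds 20%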;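 further: compound exposure lasted 3 days before fixation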;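 on nuclei count: percent of the per-plate median nuclei count of sample wells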); conditions: exon1htt(103Q)mCFP cell line, aggregate imaging, at 2 µM; inhibition of aggregation: stronger effect = higher value; nuclei count: measured here: cell count, toxicity
[3] = inhibitors of E-selectin induction by TNFa, primary screen, imaging, HUVEC, immunofluorescence, MLSMR starter and 10KST1 sets (AID 487;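 active means visually confirmed hit in the image check and inhibition above 20%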;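 on inhibition: signal is fraction of cell area covered by stained E-selectin grains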;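 on nuclei count: 100% = median nuclei count of all wells on the same plate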); conditions: HUVEC TNFalpha-induced E-selectin immunofluorescence imaging, at 2 µM; inhibition: stronger effect = higher value; nuclei count: measured here: cell number, toxicity
[4] = target: Voltage-gated potassium channel subunit beta-2 (Rattus norvegicus) (UniProt P62483); assay: KvBeta enzyme negative modulators, primary screen, biochemical, NADPH fluorescence (AID 622); conditions: recombinant KvBeta, 4-cyanobenzaldehyde reduction, at 10 µM, stronger effect = higher value;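 further: slope of raw intensity against log time taken from 70 to 1610 s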
Sequence of Voltage-gated potassium channel subunit beta-2 (Rattus norvegicus) (P62483 whole entry, looked up): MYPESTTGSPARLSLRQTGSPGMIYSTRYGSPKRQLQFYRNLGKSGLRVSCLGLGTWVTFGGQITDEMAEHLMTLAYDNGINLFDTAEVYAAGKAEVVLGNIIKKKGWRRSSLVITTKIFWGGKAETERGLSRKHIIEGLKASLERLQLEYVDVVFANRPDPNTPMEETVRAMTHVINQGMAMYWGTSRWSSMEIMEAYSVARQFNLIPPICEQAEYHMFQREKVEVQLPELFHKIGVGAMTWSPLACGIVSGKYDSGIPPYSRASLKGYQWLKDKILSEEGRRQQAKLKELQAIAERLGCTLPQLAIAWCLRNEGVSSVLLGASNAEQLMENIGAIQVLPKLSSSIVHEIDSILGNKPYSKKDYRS

[5] = target: Voltage-gated potassium channel subunit beta-2 (Rattus norvegicus) (UniProt P62483); assay: KvBeta positive modulators, primary screen, biochemical, NADPH fluorescence (AID 623;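 active means NADPH fluorescence slope more negative than the mean of all samples by about 3 SD, 99.7% confidence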;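 further: fluorescence intensity change per second fitted from 20 to 320 s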); conditions: Recombinant KvBeta, NADPH fluorescence decrease slope, 10 min; at 10 µM; stronger effect = lower value
[6] = target: Alpha-2C adrenergic receptor (Homo sapiens) (UniProt P18825); assay: modulators of alpha2C/GIRK thallium flux, primary screen, cell-based, HEK293 alpha2C/GIRK1/2 (AID 624;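 active means fluorescence slope after compound addition differing from the mean of all screened samples at 99.7% confidence, in either direction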;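 further: slope of fluorescence ratio to pre-addition baseline per second over 15 to 24 s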); conditions: thallium flux BTC fluorescence, at 10 µM, actives lie on both sides
Sequence of Alpha-2C adrenergic receptor (Homo sapiens) (P18825 whole entry, looked up): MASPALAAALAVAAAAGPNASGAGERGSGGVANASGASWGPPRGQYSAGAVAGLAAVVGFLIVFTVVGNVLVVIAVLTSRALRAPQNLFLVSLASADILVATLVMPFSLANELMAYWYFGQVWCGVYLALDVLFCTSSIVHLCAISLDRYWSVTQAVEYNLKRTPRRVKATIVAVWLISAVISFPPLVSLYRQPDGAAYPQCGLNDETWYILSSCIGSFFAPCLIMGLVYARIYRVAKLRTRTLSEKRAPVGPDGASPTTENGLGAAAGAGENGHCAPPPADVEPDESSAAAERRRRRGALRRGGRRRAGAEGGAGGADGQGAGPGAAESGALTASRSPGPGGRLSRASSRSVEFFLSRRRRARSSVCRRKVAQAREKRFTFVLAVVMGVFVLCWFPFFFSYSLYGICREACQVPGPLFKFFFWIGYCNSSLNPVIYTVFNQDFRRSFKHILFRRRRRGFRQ

[7] = inhibitors of Sendai virus-induced IRF3 signaling, primary screen, TLR/RLR signaling modifier project, cell-based, Sendai virus stimulus, luciferase, 10K MLSCN set (AID 602276;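 active means inhibition at or above 50% at 10 µM; inactive means inhibition below 50%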;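 further: firefly luciferase from ISG56 promoter only with Renilla not read in this screen; 0% = Sendai virus plus DMSO and 100% = medium plus DMSO without virus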); conditions: HEK293 RL24 IRF3 luciferase reporter, at 10 µM, stronger effect = higher value
[8] = inhibitors of poly I:C-induced TLR3 signaling, primary screen, cell-based, poly I:C stimulus, luciferase, 10K MLSCN set (AID 602277;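 active means inhibition of the reporter signal at or above 50%; inactive means inhibition below 50%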); conditions: HEK293-TLR3 RL24 IRF3 luciferase reporter, at 10 µM, stronger effect = higher value

SMILES	cell count [1]	inhibition [1]	inhibition of aggregation [2]	nuclei count [2]	inhibition [3]	nuclei count [3]	fluorescence slope [4]	NADPH fluorescence slope [5]	slope [6]	inhibition [7]	inhibition [8]
CCCCn1c(CN2CCN(c3ccccc3)CC2)nc2c1c(=O)n(C)c(=O)n2C	702	-11.5% (inactive)	-3.7% (inactive)	90.6%	-17.7% (inactive)	117%	-0.542 (inactive)	-4.7e-05 (inactive)	0.00817 (inactive)	1.46% (inactive)	-8.66% (inactive)
COc1ccccc1-c1nnc(SCc2ccccn2)n1C	307	7.6% (inactive)	-5.8% (inactive)	97.6%	-25.6% (inactive)	104%	-0.581 (inactive)	0.000106 (inactive)	0.0056 (inactive)	-14.7% (inactive)	-10.3% (inactive)
Cn1c(-c2cc(Br)ccc2O)n[nH]c1=S	440	5.5% (inactive)	-2.6% (inactive)	109%	-76.5% (inactive)	118%	-0.51 (inactive)	4.9e-05 (inactive)	0.00989 (inactive)	-4.65% (inactive)	-14.4% (inactive)
O=c1c(-c2ccccc2)coc2c(CN3CCOCC3)c(O)ccc12	335	-2.5% (inactive)	-6.5% (inactive)	108%	-116% (inactive)	129%	-0.0601 (active)	4.4e-06 (inactive)	0.00553 (inactive)	-3.14% (inactive)	10.1% (inactive)
COC(=O)CN1C(=O)C(O)(CC(=O)c2ccc(Cl)cc2)c2ccccc21 (stereo not drawn)	605	-0.8% (inactive)	-5.5% (inactive)	110%	-40.7% (inactive)	102%	-0.372 (inactive)	2.5e-05 (inactive)	0.00594 (inactive)	17.2% (inactive)	36% (inactive)
COc1cc2nc(SCC(=O)NC3CC3)n(CCC3=CCCCC3)c(=O)c2cc1OC	688	-4% (inactive)	0.8% (inactive)	101%	-35.1% (inactive)	108%	-0.427 (inactive)	-4e-06 (inactive)	0.00342 (inactive)	14.1% (inactive)	24.7% (inactive)
CC(CN(C)Cc1ccccc1)OC(=O)c1ccc2c(c1)OCCO2 (stereo not drawn)	596	0% (inactive)	-0.4% (inactive)	126%	-40.2% (inactive)	109%	-0.48 (inactive)	-5.1e-05 (inactive)	0.00539 (inactive)	8.96% (inactive)	8.88% (inactive)
COC(=O)c1cccc(S(=O)(=O)N2CCC(C)CC2)c1	326	-10.3% (inactive)	11.2% (inactive)	95.5%	-70.6% (inactive)	93%	-0.547 (inactive)	5.2e-05 (inactive)	0.00519 (inactive)	0.114% (inactive)	-2.56% (inactive)
CC1(C)COCN1S(=O)(=O)c1ccc(C(=O)Nc2nnc(-c3ccc(Cl)s3)o2)cc1	440	10.8% (inactive)	-2.8% (inactive)	98.3%	-26.4% (inactive)	93.8%	-0.545 (inactive)	1.8e-05 (inactive)	0.00616 (inactive)	49.1% (inactive)	36.9% (inactive)
O=C(CN1CCN(Cc2ccc(F)cc2Cl)C1=O)NCCCN1CCOCC1	477	7% (inactive)	-27.6% (inactive)	65.3%	-63.8% (inactive)	99.9%	-0.523 (inactive)	-3.8e-05 (inactive)	0.00757 (inactive)	0.912% (inactive)	36.5% (inactive)
O=C(O)c1cccc(NS(=O)(=O)c2ccc3nnn(O)c3c2)c1	435	10.6% (inactive)	-5.7% (inactive)	108%	–	152%	-0.403 (inactive)	-5.1e-06 (inactive)	0.00611 (inactive)	12.9% (inactive)	18.7% (inactive)
CCOC(=O)N1CCC(NC(=O)c2cnn3ccccc23)CC1	761	7.4% (inactive)	-3.3% (inactive)	88.5%	-67% (inactive)	113%	-0.589 (inactive)	4.8e-07 (inactive)	0.0078 (inactive)	-3.54% (inactive)	9.82% (inactive)
COc1ccc(Br)cc1C1N2CC3(C)CN1CC(C)(C2)C3=O (stereo not drawn)	435	5.6% (inactive)	6.8% (inactive)	96.9%	–	148%	-0.389 (inactive)	-0.000152 (inactive)	0.00688 (inactive)	-3.74% (inactive)	10.3% (inactive)
CCCn1c(N)c(C(=O)CSc2nnc(Cc3ccccc3)o2)c(=O)n(C)c1=O	412	1% (inactive)	4.7% (inactive)	99.8%	–	150%	-0.556 (inactive)	0.00012 (inactive)	0.00683 (inactive)	9.61% (inactive)	-3.84% (inactive)
O=C(CSc1nnc2ncccn12)N1CCCCCC1	673	26.6% (active)	8.3% (inactive)	106%	-9.5% (inactive)	82.7%	-0.475 (inactive)	-0.000211 (inactive)	0.00529 (inactive)	4.98% (inactive)	99.3% (active)
O=C(OCc1nnc(-c2ccc(Cl)cc2)o1)c1ccc(=O)n(Cc2ccccc2)n1	413	1.7% (inactive)	3% (inactive)	99.3%	–	160%	-0.44 (inactive)	-5e-05 (inactive)	0.00426 (inactive)	-5.01% (inactive)	-8.16% (inactive)
O=C(c1c(Cl)nc2sccn12)N(C(=O)c1c(Cl)nc2sccn12)c1ccc(Cl)cn1	819	3.8% (inactive)	-20.1% (inactive)	103%	-97.4% (inactive)	126%	-0.465 (inactive)	7.2e-06 (inactive)	0.00593 (inactive)	-31.5% (inactive)	-77.8% (inactive)
O=C(O)CCc1ccc(-c2ccc(F)cc2)n1CC(=O)O	411	7.9% (inactive)	0.9% (inactive)	97%	–	142%	-0.462 (inactive)	-0.000309 (inactive)	0.00527 (inactive)	10.3% (inactive)	19.7% (inactive)
Cc1onc(-c2ccccc2)c1C(=O)Nc1sc2c(c1C(N)=O)CCC2	404	4.8% (inactive)	-0.6% (inactive)	107%	–	139%	-0.282 (inactive)	-1.9e-05 (inactive)	0.00375 (inactive)	8.08% (inactive)	-31.8% (inactive)
CCOc1ccc2nc(SCC(=O)N3CCCCCC3)c(C#N)cc2c1	611	9.1% (inactive)	-7.9% (inactive)	98.1%	-95.4% (inactive)	150%	-0.584 (inactive)	-3.2e-05 (inactive)	0.00304 (inactive)	-1.31% (inactive)	-24.8% (inactive)
Cc1ccc(Cn2nnc(C(=O)Nc3cccc(C)c3C)c2N)cc1	457	9.4% (inactive)	1.7% (inactive)	95.1%	–	150%	-0.565 (inactive)	2.2e-07 (inactive)	0.00621 (inactive)	6.59% (inactive)	9.57% (inactive)
COc1cccc(C(=O)Nc2ccc(C)cc2)c1	410	-0.2% (inactive)	4.8% (inactive)	95.1%	–	154%	-0.367 (inactive)	4.6e-05 (inactive)	0.00626 (inactive)	-48.7% (inactive)	-91.5% (inactive)
C=CCN1C(=O)CS/C1=C(\C#N)S(=O)(=O)c1ccc(C)cc1	585	13.3% (inactive)	-5.1% (inactive)	108%	-75.5% (inactive)	104%	-0.481 (inactive)	-4.8e-05 (inactive)	0.00449 (inactive)	20% (inactive)	28.5% (inactive)
CC1CCN(CCc2nc3cc(NS(=O)(=O)c4ccc(F)cc4)ccc3n2C)CC1	392	6.1% (inactive)	13.2% (inactive)	97.6%	-31.1% (inactive)	106%	-0.5 (inactive)	-3.1e-05 (inactive)	0.00517 (inactive)	5.27% (inactive)	16% (inactive)
Cc1cc(NC(=O)c2ccccc2)ncc1NC(=O)c1ccco1	427	12.5% (inactive)	11.4% (inactive)	100%	–	147%	-0.603 (inactive)	2.5e-05 (inactive)	0.00711 (inactive)	7.79% (inactive)	-25.3% (inactive)
COc1ccc(N2CCN(Cc3nc4c(c(=O)[nH]c(=O)n4C)n3CC(C)=O)CC2)cc1	682	0.5% (inactive)	-29.1% (inactive)	126%	-37.3% (inactive)	119%	-0.578 (inactive)	-2.9e-05 (inactive)	0.00484 (inactive)	4.33% (inactive)	29.5% (inactive)
CCC(=O)Nc1c2c(nn1-c1ccccc1C)CSC2	592	8.9% (inactive)	-2.1% (inactive)	114%	31.2% (inactive)	99.7%	-0.614 (inactive)	-1.7e-05 (inactive)	0.00682 (inactive)	14.2% (inactive)	21.4% (inactive)
Clc1cccc(Nc2c3c(nc4ncnn24)CCC3)c1	416	6% (inactive)	-33.4% (inactive)	36%	–	145%	-0.63 (inactive)	-2.2e-07 (inactive)	0.00604 (inactive)	14.9% (inactive)	30.2% (inactive)
